From PubChem BioAssay (NCI) come the findings set out here.

Test systems include NCI-H23 lung; NCI-H226 lung; NCI-H322M lung; HOP-62 NSCLC; NCI-H460 lung; HOP-92 NSCLC; NCI-H522 lung; A549/ATCC NSCLC; 786-0 renal; COLO 205 colon.
Assay in all cases: NCI-60 one-dose screen, 48 h (100 = growth as untreated, 0 = no growth, -100 = all killed)
Holding throughout (conditions): 10 µM unless noted

Compounds without any hit were thinned out: in the full panel of roughly 83,000, 20% have a hit.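 Single-concentration screen, 48 h exposure, 96-well plates. Endpoint: percent growth. Below 10 = active.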 Unmarked numbers belong to inactive results. Calls of active or inactive are those of the source.

For the compound `CC(C)C[C@@H](NC(=O)[C@@H](Cc1ccccc1)NC(=O)c1cnccn1)B1Oc2ccc(C[C@H](NC(=O)[C@H](Cc3ccc4c(c3)OB([C@@H](CC(C)C)NC(=O)[C@@H](Cc3ccccc3)NC(=O)c3cnccn3)O4)NC(=O)[C@@H](N)CC3CCC4OB([C@@H](CC(C)C)NC(=O)[C@@H](CC5CCCCC5)NC(=O)C5CNCCN5)OC4C3)C(=O)NCCCC[C@@H]3NC(=O)[C@@H](Cc4ccccc4)NC(=O)[C@H](CC(=O)O)NC(=O)CNC(=O)[C@H](CCCNC(=N)N)NC3=O)cc2O1` (some centres undefined), the growth is -41.3% (active) in the assay on NCI-H23 lung; -50.2% (active) with NCI-H226 lung; -8.33% (active) in the assay on NCI-H322M lung; -43.2% (active) in the assay with HOP-62 NSCLC; -54.8% (active) in the assay on NCI-H460 lung; -74.1% (active) in the assay with HOP-92 NSCLC. In addition, the growth is -43.4% (active) in the assay on NCI-H522 lung, -49.5% (active) with A549/ATCC NSCLC, -12.6% (active) in the assay with 786-0 renal and -72.6% (active) with COLO 205 colon.
In the case of `CN(C)S(=O)(=O)c1ccc(S(=O)(=O)Nc2cccc(Cl)c2N2CCCCC2)cc1`, the growth is 84.1% in the assay on NCI-H23 lung; 82.9% in the assay on NCI-H226 lung; 98.7% with NCI-H322M lung; 87.9% with HOP-62 NSCLC; 93.6% in the assay on NCI-H460 lung; 72.4% in the assay on HOP-92 NSCLC. Also, the growth is 68.7% in the assay with NCI-H522 lung, 66.9% with A549/ATCC NSCLC, 87.9% in the assay with 786-0 renal and 106% in the assay with COLO 205 colon.
As to `Cc1cc(Nc2ccc(C)c(Cl)c2)n2nc(C(F)(F)F)nc2n1`, the growth in the assay on NCI-H23 lung is 63.6%; in the assay with NCI-H226 lung, 21.3%; in the assay with NCI-H322M lung, 93.3%; in the assay on HOP-62 NSCLC, -17.2% (active); in the assay on NCI-H460 lung, 69%; in the assay on HOP-92 NSCLC it was -9.25% (active). Also, the results for the growth with NCI-H522 lung, in the assay with 786-0 renal and with COLO 205 colon were 36.2%, -46.2% (active) and 38.3%, respectively.
Turning to `c1ccc(CCNc2ncnc3[nH]ncc23)cc1`, the growth in the assay on NCI-H23 lung is 94.4%; in the assay on NCI-H226 lung it was 89.4%; with NCI-H322M lung, 112%; in the assay with HOP-62 NSCLC, 89.7%; in the assay with NCI-H460 lung, 117%; in the assay on HOP-92 NSCLC, 55.4%. Moreover, the growth in the assay on NCI-H522 lung was 85.5%; in the assay on A549/ATCC NSCLC it was 92.4%; with 786-0 renal, 96.4%; in the assay on COLO 205 colon, 114%.
For `CCCCCCN(CCCCCC)CCC(O)c1ccc2ccccc2c1` (centres undefined), the growth in the assay on NCI-H23 lung was 45.3%; with NCI-H226 lung, 79.2%; with NCI-H322M lung it was 80.9%; in the assay on HOP-62 NSCLC, 101%; with NCI-H460 lung it was 51.5%; in the assay on HOP-92 NSCLC it was 2.35% (active). Further, the growth in the assay with NCI-H522 lung is 60.2%; in the assay with 786-0 renal, 54.1%; with COLO 205 colon, 39.5%.
For the compound `COc1cc(C=Nc2oc(-c3ccccc3)c(-c3ccccc3)c2C#N)cc(CN2CCCCC2)c1O`, the growth in the assay on NCI-H23 lung is 88.6%; in the assay with NCI-H226 lung, 90.5%; in the assay on NCI-H322M lung, 99.6%; with HOP-62 NSCLC, 97.8%; in the assay on NCI-H460 lung, 101%; in the assay on HOP-92 NSCLC, 103%. The growth is 88% in the assay with NCI-H522 lung, 105% with A549/ATCC NSCLC, 102% with 786-0 renal and 122% in the assay on COLO 205 colon.
On to `CNC(=O)c1cc(Oc2ccc(NC(=O)Nc3ccc(Cl)c(OC(F)(F)F)c3)c(F)c2)ccn1`, for which the growth in the assay with NCI-H23 lung was 7.09% (active); in the assay with NCI-H226 lung, 31.5%; with NCI-H322M lung, 71.7%; in the assay with HOP-62 NSCLC, 39%; with NCI-H460 lung it was 37.4%; with HOP-92 NSCLC, 28.9%. Also, the growth in the assay on NCI-H522 lung was 5.56% (active); in the assay on 786-0 renal it was 58%; with COLO 205 colon, 6.8% (active).
Regarding `O=C(O)c1c(=O)cccc2ssc12`, the growth in the assay on NCI-H23 lung was 0.447% (active); in the assay with NCI-H226 lung, -14.8% (active); in the assay on NCI-H322M lung, 62.1%; with HOP-62 NSCLC, -45.5% (active); with NCI-H460 lung it was 1.81% (active); with HOP-92 NSCLC, -0.323% (active). For the same compound, the growth in the assay with NCI-H522 lung was -0.415% (active); in the assay on 786-0 renal it was -10.1% (active); with COLO 205 colon it was -45.7% (active).
Regarding `Cc1cc(C)nc(SC2=C(Nc3ccc(O)cc3)C(=O)N(Cc3ccccc3)C2=O)n1`, the growth is 98.8% [40 µM] in the assay on NCI-H23 lung; 89.7% [40 µM] in the assay on NCI-H226 lung; 108% [40 µM] in the assay with NCI-H322M lung; 100% [40 µM] with HOP-62 NSCLC; 85.3% [40 µM] with NCI-H460 lung; 38.1% [40 µM] in the assay on HOP-92 NSCLC. Further, the growth with NCI-H522 lung is 78.3% [40 µM]; with A549/ATCC NSCLC, 63% [40 µM]; with 786-0 renal it was 97.6% [40 µM]; in the assay on COLO 205 colon, 108% [40 µM].
For `C/C1=C\CC[C@@]2(C)O[C@H]2[C@H]2OC(=O)C(CN3CCN(CC4C(=O)O[C@H]5[C@H]4CC/C(C)=C/CC[C@@]4(C)O[C@@H]54)CC3)[C@@H]2CC1` (some centres undefined), the growth in the assay on NCI-H23 lung was 98.5%; with NCI-H226 lung it was 99.2%; with NCI-H322M lung, 99.3%; in the assay with HOP-62 NSCLC, 107%; in the assay with NCI-H460 lung it was 107%; with HOP-92 NSCLC, 100%. Further, the values for the growth in the assay with NCI-H522 lung, with 786-0 renal and in the assay with COLO 205 colon were 33.4%, 109% and 98.2%, respectively.
As for `CCCCCC(=O)Oc1ccc(/C(=C(\C)c2ccc(OC)cc2)c2ccc(OCCN3CCCCC3)cc2)cc1`, the growth with NCI-H23 lung is 67.1%; in the assay on NCI-H226 lung it was 98.7%; in the assay with NCI-H322M lung, 78.2%; in the assay with HOP-62 NSCLC, 63.1%; with NCI-H460 lung, 51.6%; in the assay with HOP-92 NSCLC it was 81.7%. The growth with NCI-H522 lung was 74.6%; with A549/ATCC NSCLC, 53.2%; in the assay on 786-0 renal it was 46.8%; in the assay on COLO 205 colon it was -32.6% (active).
For the compound `Cn1ncc2c(=O)nc3c(-c4ccccc4)n[nH]n3c21`, the growth in the assay with NCI-H23 lung was 101%; in the assay with NCI-H226 lung it was 91.9%; with NCI-H322M lung, 80.9%; in the assay on HOP-62 NSCLC, 95.5%; with NCI-H460 lung it was 103%; in the assay with HOP-92 NSCLC it was 116%. Moreover, the growth was 73.2% in the assay with NCI-H522 lung, 101% in the assay with A549/ATCC NSCLC, 99.9% with 786-0 renal and 119% with COLO 205 colon.
For the compound `NC(=O)c1cc(Cl)ccc1NC(=O)/C=C/c1ccccc1`, the growth in the assay with NCI-H23 lung is 60.3%; in the assay on NCI-H226 lung, 63.6%; with NCI-H322M lung it was 45.1%; in the assay on HOP-62 NSCLC it was 84.9%; in the assay on NCI-H460 lung it was 12.1%; in the assay on HOP-92 NSCLC, 58.7%. In addition, the growth with NCI-H522 lung was 4.73% (active); in the assay with 786-0 renal, 56.8%; with COLO 205 colon it was -43.3% (active).
For `CCCSc1ccc2nc(NC(=O)OC)[nH]c2c1`, the growth in the assay on NCI-H23 lung is 24%; with NCI-H226 lung, 23.2%; in the assay on NCI-H322M lung, 60.1%; with HOP-62 NSCLC, 35.2%; in the assay on NCI-H460 lung, 6.79% (active); in the assay on HOP-92 NSCLC, 33.6%. In addition, the growth is -35.7% (active) in the assay on NCI-H522 lung, 16.5% in the assay with A549/ATCC NSCLC, 31% in the assay with 786-0 renal and 5.29% (active) in the assay on COLO 205 colon.
